Calls of active or inactive are those of the source. How the source made its calls: active means hit-call score of the fitted dose curve at least 0.9, where 1 is the maximum; inactive means score below 0.9.
read-out: Forkhead box O1 (FOXO1), FOXO1 (gene 2308); test: LTEA_HepaRG_FOXO1: Life Technologies and Expression Analysis (LTEA) Assay for Forkhead box O1 (FOXO1) using HepaRG (AID 2283456); conditions: mRNA level, 48 h; actives raise or lower the signal
Procedure: LTEA_HepaRG is a cell based, multiplexed-readout assay that uses HepaRG, a human liver cell line, with measurements taken at 48 hours after chemical dosing on a 96-well plate.LTEA_HepaRG_FOXO1 is one of 102 assay component(s) measured in the LTEA HepaRG cell culture assay. It is a marker of Cell proliferation, survival, death.Data from the assay component LTEA_HepaRG_FOXO1 was analyzed into 1 endpoint. This assay endpoint, LTEA_HepaRG_FOXO1, was analyzed with bidirectional fitting relative to DMSO as the negative control and baseline of activity. Using a type of inducible reporter, measures of mRNA induction for gain or loss-of-signal activity can be used to understand regulation of transcription factor activity. To generalize the intended target to other relatable targets, this assay endpoint is annotated to the dna binding intended target family, where the subfamily is forkhead box protein.
A total of 1060 chemcials from the ToxCast library were tested in eight-point concentration-response experiments. Cell culture and cytotoxicity assays were conducted at Thermo Fisher Scientific's Custom Services facility (Madison, WI). A single lot of human HepaRG cells (Thermo Fisher Scientific, Frederick, MD) was used for the cell culture experiments. 96-well format collagen type I coated plates of human HepaRG cells were prepared using established methods. Briefly, cryopreserved HepaRG cells were thawed, plated at a density of approximately 100,000 cells/well in HepaRG Thaw, Plate, and General Purpose media (HPRG770, Thermo Fisher Scientific), and incubated for 48 hours. 0.5% DMSO was selected as vehicle control to balance the requisite need of DMSO in HepaRG cultures to maintain differentiation (for example, baseline metabolism, proportions of hepatocytes vs. cholangiocytes), while enabling further hepatic receptor pathway activation (for example, PXR and CAR) in response to chemical exposure. 48 hours after plating, the culture medium was replaced with HepaRG Serum-Free Incudtion Media. Cells were exposed to each test chemical in duplicate and maintained in CO2 incubators for another 48 hours. Chemical plates were thawed to room temperature and 200x concentrations of treatment groups were prepared. 8-point conentration-reponse curves were made with the highest exposure at 100 uM, followed by half-log dilutions, all in 0.5% DMSO. Each test plate contained variouse controls, induction positive controls (1mM phenobarbital), cytotoxicity positive controls ([…] aflatoxin B1), vehicle controls (0.5% DMSO), and total lysis controls (0.5% DMSO). Cell morphology images were taken using an Essen IncuCyte FLR automated microscope, with six 96-well plates imaged in about 24 minutes. Images were captured and exported and JPEG files. Spent culture media was transfered to black-well plates for the LDH assay, and remaining media was sorted at -80 C for later use. Cells were treated with RLT buffer and frozen until shipped for gene expression analysis. Total RNA was isolated from the cell suspension in 75 uL of Buffer RLT (Qiagen, Germantown, MD 20874) by Quintiles/Expression Analysis (Durham, NC) using a custom isolation procedure. Total RNA from each plate well was transferred to a preamplification plate. Fluidigm's 96.96 Dynamic ArrayTM (Fluidigm, Amsterdam, the Netherlands) technology was used for gene expression analyses by quantitative reverse transcription polymerase chain reaction (qRT-PCR, performed by Quintiles/Expression Analysis, Durham, NC)89. Standard TaqManTM Assays (Applied Biosystems/ThermoFisher Scientific, Foster City, CA) were used to assess the expression of 93 genes selected based on their selectivity and sensitivity to important hepatic receptors known to be modulated by environmental chemicals; importance in human hepatocyte functionality; and hepatotoxicity. […]

| SMILES | outcome | AC50 |
| --- | --- | --- |
| CCCC[C@H]1CN(CC2CCOCC2)C(=O)OC12CCN(C1(C)CCN(C(=O)c3c(C)ncnc3C)CC1)CC2 | inactive |  |
| OCC(CO)n1cnc(-c2ccc(F)cc2)c1-c1ccnc(Oc2ccccc2)n1 | inactive |  |
| COC(=O)CCCC(=O)OC | inactive |  |
| Oc1ccccc1O | inactive |  |
| CN(C)CCCN(C)CCCN(C)C | inactive |  |
| NC=O | inactive |  |
| CC(COCC(C)OC(=O)c1ccccc1)OC(=O)c1ccccc1 (stereo not given) | inactive |  |
| CC(=O)S[C@H](C(=O)N[C@H]1Cc2ccccc2[C@H]2CCC[C@@H](C(=O)O)N2C1=O)C(C)C | inactive |  |
| O=NO | inactive |  |
| O=C1NC(=O)C(c2ccccc2)(c2ccccc2)N1 | inactive |  |
| C=CCCCCCCCCCCCC | inactive |  |
| CC(C)OC(=O)C(C)(C)Oc1ccc(C(=O)c2ccc(Cl)cc2)cc1 | inactive |  |
| NC(=Nc1ccccc1)Nc1ccccc1 | inactive |  |
| O=C(O)c1[nH]n(-c2ccc(S(=O)(=O)O)cc2)c(=O)c1N=Nc1ccc(S(=O)(=O)O)cc1 | inactive |  |
| CCc1nc(N)nc(N)c1-c1ccc(Cl)cc1 | inactive |  |
| CCCCCCCCCCCCCCOS(=O)(=O)O | inactive |  |
| Cc1c(C)c2c(c(C)c1O)CCC(C)(COc1ccc(CC3SC(=O)NC3=O)cc1)O2 (stereo not given) | inactive |  |
| Nc1nc(Cl)nc2c1ncn2[C@H]1C[C@H](O)[C@@H](CO)O1 |  | 1.65 µM (active) |
| CC(=O)OC1CC(C)OC(C)O1 (stereo not given) | inactive |  |
| CS(=O)(=O)c1ccc([C@@H](C[C@H]2CCC(=O)C2)C(=O)Nc2cnccn2)cc1Cl |  | 1.27 µM (active) |

| SMILES | outcome | AC50 |
| --- | --- | --- |
| O=C(O)CN(CC(=O)O)CC(=O)O | inactive |  |
| COc1ccc(C(=O)Nc2nc3ccccc3c(NCc3ccccc3)c2C#N)cc1 | inactive |  |
| CC(=O)O[C@]1(C(C)=O)CC[C@H]2[C@@H]3C=C(Cl)C4=CC(=O)[C@@H]5C[C@@H]5[C@]4(C)[C@H]3CC[C@@]21C |  | 50 µM (active) |
| O=C(O)c1cccnc1 | inactive |  |
| O=C(N[C@@H](c1ccccc1)[C@@H]1CCCCN1)c1cccc(C(F)(F)F)c1Cl |  | 75.9 µM (active) |
| CSc1ccc(Oc2ccc(S(N)(=O)=O)cc2CN(C)C)cc1C | inactive |  |
| CC(N)=O | inactive |  |
| Cc1cn([C@H]2C=C[C@@H](CO)O2)c(=O)[nH]c1=O | inactive |  |
| CCc1cc(C2=C(C(=O)O)N(c3ccccc3C(F)(F)F)S(=O)(=O)c3ccccc32)cc2c1OCO2 | inactive |  |
| CCCCCCC(C=O)=Cc1ccccc1 | inactive |  |
| CN(C)C(=O)NC1(c2ccccc2)CCN(CC[C@@]2(c3ccc(F)c(F)c3)CN(C(=O)c3ccccc3)CCO2)CC1 | inactive |  |
| S=c1[nH]c2ccccc2s1 | inactive |  |
| CN(C)CCCN1c2ccccc2Sc2ccc(Cl)cc21 |  | 79.2 µM (active) |
| CCCCCCCCCC[N+](C)(C)[O-] | inactive |  |
| O=C1O[C@H]([C@H](O)CO)C(O)=C1O | inactive |  |
| CC(C)COC(=O)CCCCC(=O)OCC(C)C | inactive |  |
| CCOCCOCCO | inactive |  |
| Cc1cc(Cc2ccc(N)c(C)c2)ccc1N | inactive |  |
| C=CCc1ccc(OC)c(OC)c1 | inactive |  |
| CCCCC(CC)CO (stereo not given) | inactive |  |

— PubChem BioAssay (EPA / NIEHS)
